In PubChem BioAssay AID602428 (Sanford-Burnham Center for Chemical Genomics, 2012):
In all, about 2,500 compounds went through this assay and about 980 (39%) were called active. These entries were drawn from the full list. Values without a mark were called inactive.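 The calls were made as follows: active = mean inhibition at 5 µM reaching about 45% (limit read from the data); inactive = the rest.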

Assay: Gli-SUFU pathway antagonists, confirmation, single concentration, luciferase luminescence, Sufu-KO-LIGHT cells (AID 602428);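 also: plate controls were DMSO-treated cells for no effect and wells lacking cells for full effect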
Conditions: Gli luciferase reporter, at 5 µM, stronger effect = higher value

Row | SMILES | inhibition
1 | CCOC(=O)c1cnc(Nc2nc3ccccc3o2)nc1CSC(=S)N1CCCCC1 | 35.3%
2 | Cc1c(Cl)c([N+](=O)[O-])nn1Cc1ccc(C(=O)N/N=C\c2cc(Cl)ccc2O)o1 | 57.9% (active)
3 | COc1cccc2cc(C(N)=O)/c(=N\NC(=O)c3ccccc3)oc12 | 23.9%
4 | CCc1c(C)[nH]c(=S)c(C#N)c1C | 25.3%
5 | CCOC(=O)c1ccc(NC(=O)Cn2cnc3cc(C)c(C)cc32)cc1 | 76.1% (active)
6 | CCOc1ccc(-n2c(O)c(/C=N/Nc3nc(C)cc(C)n3)c3ccccc3c2=O)cc1 | 78.3% (active)
7 | NC(N)=Nc1nc(-c2ccccc2)c2cc(Cl)ccc2n1 | 31.6%
8 | COc1ccccc1C1C2=C(COC2=O)Nc2cc3c(cc21)OCO3 (stereo not given) | 48.7% (active)
9 | CC(C)(CNC(=O)c1ccc(Cl)c(S(=O)(=O)N2CCc3ccccc3C2)c1)N1CCOCC1 | 22.8%
10 | COc1ccc(OC)c(Cc2cnc3nc(N)nc(N)c3c2C)c1 | 51.4% (active)
11 | CCCC1=Nc2cc(C(=O)NCc3ccco3)ccc2Sc2ccccc21 | 31.8%
12 | CC1(C)CC(=O)c2c(n(S(=O)(=O)c3ccccc3)c3ccc(NS(=O)(=O)c4ccccc4)cc23)C1 | 19.1%
13 | Cc1ccsc1C(=O)OCC(=O)c1cc(C)n(CC2CCCO2)c1C (stereo not given) | 85.5% (active)
14 | CC1(C)Cc2ccccc2/C(=C/C(=O)c2ccccc2)N1 | 27.6%
15 | O=C(NCCOCc1ccc(Cl)cc1)c1ncn[nH]1 | 9.09%
16 | Cc1nonc1C1CCCN1C(=O)c1cc(COc2cccc(C(F)(F)F)c2)on1 (stereo not given) | 26.7%
17 | Cc1ccc(S(=O)(=O)N2C[C@@H]3CCCC[C@@H]3[C@@H](C)[C@H]2c2cn(Cc3ccccc3)c3ccc(F)cc23)cc1 | 83.6% (active)
18 | Nc1ccc(C(=O)N2CCN(S(=O)(=O)c3ccc(Cl)cc3)CC2)cc1[N+](=O)[O-] | 17.8%
19 | C=CCOC(=O)C1=C[C@@H](c2ccc3c(c2)OCO3)C[C@@H](OCCCCO)O1 | 28.9%
20 | Cc1ccc(C(=O)C[n+]2cc(-c3ccccc3)n3c2CCCCC3)cc1 | 70.7% (active)

Row | SMILES | inhibition
21 | O=C(O)CCCn1cc(NC(=O)COc2cccc(Cl)c2)cn1 | 12.9%
22 | Cc1ccc(NC(=O)CN(C)CC(=O)Nc2cccc(F)c2)cc1[N+](=O)[O-] | 67.8% (active)
23 | CNc1ccc(SC#N)cc1 | 13.2%
24 | C/C(=N\Nc1ccc(Cl)nn1)c1ccccc1O | 47.1% (active)
25 | O=C(c1cc(Cl)cc(Cl)c1)N1CCC(=O)N(C(COCc2ccccc2)Cc2ccccc2)CC1 (stereo not given) | 7.41%
26 | CC(C)c1ccc(OCC(O)CN2CCN(c3ccccn3)CC2)cc1 (stereo not given) | 10.6%
27 | Cc1ccc(NC(=S)Nc2ccc(F)cc2)cc1 | -13.7%
28 | CCN(CC(=O)Nc1cc(Cl)ccc1C)C(=O)CSCc1ccc(C)cc1 | 28.9%
29 | CC(C)C(=O)Nc1nnc(SCC(=O)N2C(C)CCCC2C)s1 (stereo not given) | 17.7%
30 | COc1ccc(C(=O)NCc2nnc(SCCOc3ccccc3)n2C)cc1 | 28.6%
31 | CC(C)OCC(O)CN1CCN(C(c2ccccc2)c2ccccc2)CC1 (stereo not given) | 10.4%
32 | C=CCNC(=S)/N=c1/ccccn1Cc1ccccc1 | 50.8% (active)
33 | O=C(Nc1ccnn1C1CCN(C/C=C/c2ccc(F)cc2)CC1)C1CCCC1 | 21.9%
34 | Cc1nn(C)c(Cl)c1CN1CCC(n2nccc2NC(=O)C2CCCC2)CC1 | 14%
35 | O=C(CN1C(=O)c2ccccc2S1(=O)=O)N1CCc2ccccc21 | 57.7% (active)
36 | COc1ccc(NS(=O)(=O)c2ccc(N3CCN(CCO)CC3)c([N+](=O)[O-])c2)cc1 | 45.5% (active)
37 | COc1ccccc1/C=C/CN1CCC(CO)(Cc2ccccc2)CC1 | 12.3%
38 | CC(=O)Nc1cccc(OCC(=O)/C=C2\N(C)c3ccccc3C2(C)C)c1 | 54.9% (active)
39 | Cn1c(=O)c2c(nc(NCCc3ccccc3)n2Cc2ccccc2)n(C)c1=O | 57.1% (active)
40 | N#CC(C#N)=CN=c1ccn(Cc2ccc(Cl)cc2Cl)cc1 | 50.9% (active)

Row | SMILES | inhibition
41 | Cc1ccccc1C(=O)NC(=S)Nc1ccc(N2CCN(C(=O)c3ccccc3)CC2)cc1 | 64.5% (active)
42 | O=C(Cn1cc(C(=O)C2CC2)c2ccccc21)Nc1ccccc1Cl | 60.3% (active)
43 | COc1ccc(Cn2c(-c3ccc(Cl)cc3)c[n+]3ccccc23)cc1 | 63.2% (active)
44 | COc1ccc(/C=N/N=C2/C(=O)Nc3ccccc32)cc1O | 21.9%
45 | CC(C)Oc1ccc(CN2CCC(n3nccc3NC(=O)c3cccnc3)CC2)cc1 | 23.4%
46 | Cc1onc(-c2ccccc2)c1C(=O)Nc1ccccc1C#N | 14.9%
47 | O=C1/C(=C\c2cccnc2)CN(Cc2ccccc2)C/C1=C\c1cccnc1 | 19.9%
48 | Cc1cc(C(=O)CSc2nc(N)cc(=O)[nH]2)c(C)n1-c1cccc(F)c1 | 55.4% (active)
49 | O=C(C[C@H]1C/C=C\C[C@@H](NC(=O)OCC2c3ccccc3-c3ccccc32)C(=O)O[C@@H](c2ccccc2)CNC1=O)N[C@H](CO)Cc1ccccc1 | 57.2% (active)
50 | CN(NC(=O)c1ccccc1F)c1nc(C(F)(F)F)nc2ccccc12 | 36.6%
51 | CCN1/C(=C/C(=S)Nc2ccccc2)Sc2ccccc21 | 9.5%
52 | O=C(Nc1cc2c3c(c1)C1CCCC1CN3CC1CCCC21)c1ccc([N+](=O)[O-])cc1 (stereo not given) | 79% (active)
53 | Cc1ccc(-c2nc(CSCC(=O)NC3CCN(Cc4ccccc4)CC3)c(C)o2)cc1 | 23.9%
54 | O=[N+]([O-])c1ccc(N2CCN(CC(O)COc3ccccc3)CC2)cc1 (stereo not given) | 27.5%
55 | CC[n+]1c(C)n(-c2ccccc2)c2ccc(NC(C)=O)cc21 | 80.2% (active)
56 | CC1(C)CC2CC(C)(CN2c2ncnc3ccc(Br)cc23)C1 (stereo not given) | 41.5%
57 | CC(=O)OCCC(C)C | 21.6%
58 | CC(=O)/C(=N\Nc1ccc(Cl)cc1Cl)Sc1cccc2cccnc12 | 57.7% (active)
59 | Cc1cccc2nc(CSc3nc4[nH]ncc4c(=O)n3-c3cccc(Cl)c3)cc(=O)n12 | 64.1% (active)
60 | COc1ccc(Cc2nnc(N/N=C/c3ccccc3O)[nH]c2=O)cc1OC | 73.7% (active)
